From PubChem BioAssay AID589 (National Center for Advancing Translational Sciences (NCATS), 2007)
Hit rate of the full screen: of about 59,000 compounds, about 6,200 (11%) were called active. About 9% were inconclusive and are not listed. This is one part of a sample in which actives are shown more often than they occur. Cut-off read from the data, not from the text of the source: active = max dye-equivalent concentration above about 10 nM; inconclusive = mostly about 1.1 nM to 9.6 nM; inactive = weaker than that. The source holds several records for some structures; these can differ, active in one and inactive in another.

experiment: qHTS Assay for Spectroscopic Profiling in 4-MU Spectral Region; conditions: compound autofluorescence, 340/450 nm, 4-MU equivalents; hits give high values
From the text: NIH Molecular Libraries Screening Centers Network [MLSCN] NIH Chemical Genomics Center [NCGC] […] Occasionally, the artifactual effect may originate from the compounds own spectral or other biophysical properties which generally tend to track its assay concentration. Pre-screening/profiling the library with respect to the compounds spectral properties should help one exclude false positives early on. While the most informative fluorescent profiling data set is obtained by performing a full excitation and emission scan of each well by using a monochromator-based plate reader, such an approach is practical only on a very limited scale as scanning each well requires long time. An alternative approach, applied here, is to perform plate reader scans using selected excitation and emission wavelength pairs to generate a multidimensional relational database that correlates compound concentration and the respective relative fluorescence intensity at a given wavelength set. A standard curve of 4-methylumbelliferone (4-MU) present on each plate as six-point concentration series, was used to compute a normalized fluorescence response, termed dye-equivalent concentration, for each compound at each concentration.
NCGC Assay Protocol Summary: Buffer: 100 mM Tris buffer, pH 8.0 Dye standard plate: The wells in columns 1 through 4 of a Kalypsys polypropylene 1536-well compound plate were filled with standard solutions of fluorophore corresponding to the spectral region of interest. Solutions of 4-MU were placed in the following wells: A1, B1: 3 mM, A2, B2: 300 uM, A3, B3: 30 uM, A4, B4: zero (DMSO), C1, D1: 3 uM, C2, D2: 900 nM, C3, D3: 300 nM, C4, D4: zero (DMSO). Assay Steps: Six uL of buffer were dispensed to 1536-well Greiner black plates. Compounds and dye standards (23 nL) were transferred via Kalypsys PinTool. The plates were incubated for 15 min at room temperature, and then read on ViewLux (Perkin-Elmer) High-throughput CCD imager using 340 nm and 450 nm excitation and emission filter set. Keywords: NIH Roadmap, MLSCN, MLI, MLSMR, qHTS, NCGC, Fluorescent Profiling, 4MU, 4-MU

| Structure (SMILES) | max dye-equivalent concentration | outcome |
| --- | --- | --- |
| CC1CC(C)CN(CC(=O)Nc2ccc(S(N)(=O)=O)cc2)C1 (stereo not drawn) | inactive |  |
| CCn1nc(C(=O)OCC(=O)N2c3ccccc3CC2C)c2ccccc2c1=O (stereo not drawn) | inactive |  |
| COC(=O)COc1ccc(S(=O)(=O)Nc2ccc(NC(C)=O)cc2)cc1 | inactive |  |
| COC(=O)c1sc(=S)n(-c2ccccc2)c1N | inactive |  |
| COc1ccc2nc(NC3=NCN(CC4CCCO4)CN3)nc(C)c2c1 (stereo not drawn) | 92 nM (active) |  |
| COc1ccc2[nH]c3cc4c(=O)c5cc(OC)ccc5[nH]c4cc3c(=O)c2c1 | inactive |  |
| CC(=O)Oc1ccc2c(C)c(CC(C)O)c(=O)oc2c1 (stereo not drawn) | 15000 nM (active) |  |
| CCCn1c(=O)c(-c2ccccc2)c(O)c2ccccc21 | inactive |  |
| O=C(Nc1cccc(F)c1)N1CC2(CCN(C(=O)c3csnn3)CC2)C1 | inactive |  |
| CCOc1cccc(NC(=O)CC#N)c1 | inactive |  |
| O=C(Nc1ncccn1)c1cccs1 | inactive |  |
| CC(C)c1nnc(NC(=O)C2CCCN2S(=O)(=O)c2ccc(Cl)cc2)s1 (stereo not drawn) | inactive |  |
| Cc1nc2cnc(N3CCN(C)CC3)nc2n(C[C@H]2CCCO2)c1=O | 48 nM (active) |  |
| Cc1cc(NC(=O)COC(=O)c2ccc(F)c(S(=O)(=O)N3CCOCC3)c2)no1 | inactive |  |
| CCOC(=O)N1CCN(C(=O)c2ccc(S(=O)(=O)c3ccc(C)cc3)c(NC(C)=O)c2)CC1 | inactive |  |
| COc1ccccc1-c1nc(NCCNC(C)=O)c2ccccc2n1 | inactive |  |
| CNC(=O)c1ccc2nc(NC(C)=O)sc2c1 | inactive |  |
| Cn1c(=O)c2c(ncn2CC(=O)N2CCN(c3ccccc3)CC2)n(C)c1=O | inactive |  |
| CC(C)(C)NC(=O)NC(=O)COC(=O)Cn1c(C(F)(F)F)nc2ccccc21 | inactive |  |
| CCSC1=C(C#N)C(=O)n2c1cc1c2CCCC1 | inactive |  |
| CCNCc1cc2cc(C)ccc2[nH]c1=O | 49 nM (active) |  |
| CCOCCCN1C(=O)CN(C2CCCCC2)C(=O)C1c1ccc(OCC)c(OC)c1 (stereo not drawn) | inactive |  |

| Structure (SMILES) | max dye-equivalent concentration | outcome |
| --- | --- | --- |
| CCOc1cccc(-c2nn3c(-c4ccccn4)nnc3s2)c1 | inactive |  |
| O=C(c1ccco1)N1CCC2(CC1)CCN(c1ncccn1)CC2 | inactive |  |
| COc1ccc(S(=O)(=O)N2CCN(c3ncnc4c(-c5ccccc5)nsc34)CC2)cc1 | 88 nM (active) |  |
| COc1ccc(NC(C)=O)cc1NC(=O)CN1CCN(C2c3ccccc3-c3ccccc32)CC1 | inactive |  |
| O=C(Cn1cnc2c(cnn2-c2ccccc2)c1=O)NCc1ccccc1 | inactive |  |
| O=C(NC1(C(F)(F)F)N=C2SCCN2C1=O)c1ccco1 (stereo not drawn) | inactive |  |
| CCOc1ccc(N=NS(=O)(=O)O)cc1 | inactive |  |
| COc1ccc(CCN2C(=O)c3[nH]nc(-c4ccccc4O)c3C2c2ccc(C)cc2)cc1OC (stereo not drawn) | 110 nM (active) |  |
| c1ccc(CCN2CCN=C2Cc2ccccc2)cc1 | inactive |  |
| CCNS(=O)(=O)c1ccc(NC(=O)Nc2cccc(C(F)(F)F)c2)cc1 | inactive |  |
| CCNC(=O)CN(c1ccc(C)cc1)S(=O)(=O)c1ccc(SC)cc1 | inactive |  |
| CC1(C)CC(=O)NC=C(c2ccccc2)C1 | inactive |  |
| Cn1c(=O)c(-c2ccccc2)nc2cnc(N3CCNCC3)nc21 | 270 nM (active) |  |
| Cc1ccccc1N1CC(c2nc3ccccc3[nH]2)CC1=O (stereo not drawn) | inactive |  |
| CN(C(=O)COc1ccccc1)c1nnc(-c2ccncc2)s1 | inactive |  |
| COc1cccc(OC)c1OCCN1CCN(C(=O)c2ccco2)CC1 | inactive |  |
| COC(=O)COc1ccc2oc(=O)cc(C)c2c1 | 25 nM (active) |  |
| COC(=O)[C@@H](NC(=O)NCc1cccc(OC)c1)C(C)C | inactive |  |
| CN(CCC#N)c1ncnc2scc(-c3ccccc3)c12 | inactive |  |
| Cc1ccc(S(=O)(=O)N2CCC(C(=O)N[C@@H](C)C(=O)NCc3ccccc3)CC2)cc1 | inactive |  |
| c1ccc(CCc2nc(-c3ccncc3)no2)cc1 | inactive |  |
| O=C(N1CCOCC1)N1CCOCC1 | inactive |  |

| Structure (SMILES) | max dye-equivalent concentration | outcome |
| --- | --- | --- |
| Cc1ccc(-c2c3c(=O)n(C)c(=O)n(C)c3cn2-n2cnnc2)cc1 | inactive |  |
| COc1ccc(F)cc1S(=O)(=O)Nc1ccc2c(c1)OCO2 | inactive |  |
| Cc1ccc(-c2noc(CCC(N)=O)n2)cc1 | inactive |  |
| CCOC(=O)c1c(C)oc2ccc(OCC(=O)N(CC)CC)cc12 | inactive |  |
| Cc1nn(C)c(C)c1S(=O)(=O)N1CCc2ccccc21 | inactive |  |
| NC(=O)C1CCN(C2OC(=O)c3ccccc32)CC1 (stereo not drawn) | inactive |  |
| CCOc1cccc(-n2nnnc2-c2ccc(OC)cc2)c1 | inactive |  |
| CCC(=O)NC(=Nc1nc2ccccc2s1)NC(=O)CC | 150 nM (active) |  |
| COc1cc(-c2noc(C3CCCN(S(=O)(=O)c4cccc(Cl)c4)C3)n2)cc(OC)c1OC (stereo not drawn) | inactive |  |
| COc1ccc(-c2nn(-c3ccccc3)cc2C(=O)Nc2nc(CC(C)=O)ns2)cc1 | inactive |  |
| CCOC(=O)C1CCN(C(=O)CC2C(=O)N(Cc3ccccc3)C(C)c3nc4ccccc4n32)CC1 (stereo not drawn) | inactive |  |
| c1coc(CNc2ncnc3ccccc23)c1 | inactive |  |
| CCOC(=O)CC1=CC(=O)Nc2ccccc2N1 | inactive |  |
| Cc1nc(NCCN)c(C#N)c2c1COC(C)(C)C2 | 13 nM (active) |  |
| CCOC(=O)CSc1nnc(NC(=O)c2cccc(S(=O)(=O)N3CCCC3)c2)s1 | inactive |  |
| O=C(Nc1cc(N2CCOCC2)ncn1)NC1(C(F)(F)F)Oc2ccc(Cl)cc2O1 (stereo not drawn) | inactive |  |
| CCNc1ncc2nc(CCc3ccccc3)c(=O)n(-c3ccc(OC)cc3)c2n1 | 12 nM (active) |  |
| Cc1ccnc(NC(=O)c2ccc(NC(=O)c3ccco3)cc2)c1 | inactive |  |
| CCc1ccc(-c2nnn(Cc3nc4ccccc4s3)n2)cc1 | inactive |  |
| CCOC(=O)N1CCN(C(=O)CNC(=O)Cc2ccc(Cl)cc2)CC1 | inactive |  |
| COC(=O)c1[nH]c2ccccc2c1NS(=O)(=O)c1ccc(OC)cc1OC | inactive |  |
| COc1ccc(N2C(=O)CCC(C(=O)N(C)C3CCCCC3)C2c2ccc(OC)c(OC)c2)cc1 (stereo not drawn) | inactive |  |

| Structure (SMILES) | max dye-equivalent concentration | outcome |
| --- | --- | --- |
| CCOc1cc(S(=O)(=O)NC2CC(C)(C)NC(C)(C)C2)ccc1F | inactive |  |
| CCN(CC)Cc1c(C(=O)OC)nnn1-c1nonc1N | inactive |  |
| CCOC(=O)c1cc2ccccc2nc1C | inactive |  |
| C[C@]1(O)CC[C@H]2[C@H]3CC=C4N5CCN=C5CC[C@@]4(C)[C@H]3CC[C@@]21C | inactive |  |
| CCOC(=O)c1[nH]c2ccc(OC)cc2c1NC(=O)N1CCOCC1 | 130 nM (active) |  |
| N#Cc1c(N)n(CCOC(=O)c2ccc(Cl)cc2)c2nc3ccccc3nc12 | 600 nM (active) |  |
| CSc1sc(C)cc1C1C(C#N)=C(N)N(c2cccnc2)C2=C1C(=O)CCC2 (stereo not drawn) | inactive |  |
| CN1C(=O)c2ccc(NC(=O)C3CCCCC3)cc2C1=O | 230 nM (active) |  |
| CC(C)(C)C(=O)CCN1C(=O)C2(OCCO2)c2ccccc21 | inactive |  |
| Cn1c(SCC(=O)OC2CCCCC2)nnc1-c1ccc(S(=O)(=O)N2CCCC2)cc1 | inactive |  |
| CCCCn1c(CN2CCN(CCO)CC2)nc2ccccc21 | inactive |  |
| Cc1ccc2cc(C#N)c(SCC(=O)NCC3CCCO3)nc2c1C (stereo not drawn) | inactive |  |
| CCCc1nc2c3cnn(-c4cccc(Cl)c4)c3ncn2n1 | inactive |  |
| CCCC(=O)N(CCc1ccccc1)Cc1nc2ccccc2c(=O)[nH]1 | inactive |  |
| O=c1c(-c2ccc(F)cc2)nc2cnc(N3CCNCC3)nc2n1Cc1cccs1 | 15 nM (active) |  |
| CC(=O)CSc1nnc(CSc2ncccn2)n1C1CCCCC1 | inactive |  |
| COc1c(C(=O)N2CCCC2)ccc2ccccc12 | inactive |  |
| COC(=O)c1c(NC(=O)c2cccs2)sc2c1CCCC2 | 90 nM (active) |  |
| Oc1c(CN2CCOCC2)ccc(CN2CCOCC2)c1O | inactive |  |
| COc1ccc(NS(=O)(=O)c2ccc(NC(=O)C(C)(C(F)(F)F)C(F)(F)F)cc2)nn1 | 20 nM (active) |  |
| COc1cc(OC)cc(C(=O)Nc2ccc(-c3nc4ccccc4o3)c(O)c2)c1 | 330 nM (active) |  |
| C(=C\c1ccccc1)/CSc1nnc(-c2cccnc2)n1Cc1ccco1 | inactive |  |

| Structure (SMILES) | max dye-equivalent concentration | outcome |
| --- | --- | --- |
| Cc1ccccc1NC(=O)c1ccccc1 | inactive |  |
| O=C(O)Cc1ccc(-c2ccccc2)cc1 | 49 nM (active) | inactive |
| Cc1cccc(NC(=O)C2CCCN2S(=O)(=O)c2ccc(F)cc2)c1C (stereo not drawn) | inactive |  |
| COC(=O)c1ccc(N(CC(=O)NC2CCCC2)C(=O)CNC(=O)c2ccco2)cc1 | inactive |  |
| CCN(CC)S(=O)(=O)c1ccc2nc(COC(=O)c3n[nH]c4ccccc34)[nH]c2c1 | inactive |  |
| COc1ccc(Cc2nnc(NS(=O)(=O)Cc3ccccc3)s2)cc1 | inactive |  |
| C=C(C)Cn1c(SCC(=O)NCc2ccco2)nc2sc3c(c2c1=O)CCC3 | inactive |  |
| COc1ccc(C(CC(=O)O)NC(=O)Cc2ccccc2)cc1 (stereo not drawn) | inactive |  |
| CC1(C)Cc2c(C#N)c(SCc3nc4ccccc4[nH]3)nc(N3CCOCC3)c2CO1 | 28 nM (active) |  |
| CCOC(=O)N1CCN(C(=O)c2cc3c(ccc4ccccc43)oc2=O)CC1 | 1500 nM (active) |  |
| O=C(CCS(=O)(=O)Cc1ccccc1F)NCCCN1CCCCC1 | inactive |  |
| Cc1ccc(-c2nc(COC(=O)c3c(C)noc3C)cs2)cc1 | inactive |  |
| CCOC(=O)N1CCC(NC(=O)CCc2cn(C)c3ccccc23)CC1 | 380 nM (active) |  |
| c1coc(-c2nc3nc4ccccc4n3nc2-c2ccco2)c1 | inactive |  |
| O=C(OCC(=O)N1CCN(C(=O)c2ccco2)CC1)c1ccccc1Cc1ccccc1 | inactive |  |
| O=C1CC(c2ccccc2)C(=O)N1c1cccc(O)c1 (stereo not drawn) | inactive |  |
| O=C(NC(c1ccccc1)c1ccccc1)N1CCN(CCO)CC1 | inactive |  |
| CCOC(=O)C1CCN(C(=O)C2CCN(S(=O)(=O)N3CCCC3)CC2)CC1 | inactive |  |
| O=C(O)CSCc1nc2ccccc2s1 | inactive |  |
